In PubChem BioAssay AID1220 (Sanford-Burnham Center for Chemical Genomics, 2008):
The campaign covered roughly 190,000 compounds. About 1,300 (0.68%) were called active. What follows is part of a selection rich in actives, with near analogues and random picks from the rest. Values without a mark were called inactive. Cut-off read from the data, not from the text of the source: active = inhibition above about 50%; inactive = the rest.

The molecules below were run against Mannose-6-phosphate isomerase (Homo sapiens) (UniProt P34949) (assay: MPI inhibition at elevated mannose 6-phosphate – biochemical, fluorescence intensity, high mannose 6-phosphate, primary screen (AID 1220)). Conditions: recombinant PMI enzyme, coupled fluorescence intensity; at 20 µM; stronger effect = higher value.
Sequence of Mannose-6-phosphate isomerase (Homo sapiens) (P34949 whole entry, looked up): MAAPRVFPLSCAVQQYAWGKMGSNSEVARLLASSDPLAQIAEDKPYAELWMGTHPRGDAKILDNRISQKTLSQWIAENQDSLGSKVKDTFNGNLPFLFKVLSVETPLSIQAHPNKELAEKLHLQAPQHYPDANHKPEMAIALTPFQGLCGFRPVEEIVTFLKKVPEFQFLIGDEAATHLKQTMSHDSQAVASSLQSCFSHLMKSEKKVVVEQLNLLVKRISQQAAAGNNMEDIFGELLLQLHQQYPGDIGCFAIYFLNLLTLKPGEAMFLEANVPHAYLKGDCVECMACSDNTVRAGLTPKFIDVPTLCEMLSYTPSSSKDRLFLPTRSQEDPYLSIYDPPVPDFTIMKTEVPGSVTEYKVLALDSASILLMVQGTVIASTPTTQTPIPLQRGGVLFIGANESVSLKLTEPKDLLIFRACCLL
In the case of `CCN(CC)CCNC(=O)C(C(=O)c1ccccc1)n1ccccc1=O` (stereo not given), the inhibition is reported as 1.8%. `CS(=O)(=O)N(CC(=O)N1CCOCC1)c1ccc2c(c1)OCO2` gave an inhibition of 1.8%. Molecule `Fc1ccc(-n2nnc(-c3cccnc3)n2)cc1` has an inhibition of -1.8%. For `Oc1ccc(Br)cc1C=Nc1ccc(Cl)cc1`, the inhibition was 13.7%. `c1cncc(-c2cccnc2)c1` showed an inhibition of -2.8%. In the case of `CCCCOC(=O)c1ccc(NC(=S)NC(=O)c2c(Cl)cnn2C)cc1`, the inhibition is reported as 62.3% (active). Work on `COc1ccc(-n2c(C)cc(/C=N/Nc3nnc(C)n3N)c2C)cc1` yielded an inhibition of -12.8%. `Cc1cc(C)cc(NC(=O)C2(c3cccs3)CCOCC2)c1` gave an inhibition of 3.6%. Molecule `CCCCC(=O)NC1(C(F)(F)F)C(=O)N(Cc2ccco2)C(C)=C1C(=O)OC` (stereo not given) has an inhibition of 2.6%. Work on `CC1=CC(C)(C)Nc2ccccc21` yielded an inhibition of 23.6%. Work on `Cc1cccc(-n2[nH]c3c4c(ccc3c2=O)C(=O)c2ccccc2C4=O)c1` yielded an inhibition of 26.4%. With `CCCCSc1cnn(-c2ccccc2)c(=O)c1SCCCC` the inhibition was 5.9%. Work on `Cc1ccc(/C=N/Nc2nc(N3CCOCC3)nc(N3CCOCC3)n2)o1` yielded an inhibition of -10.9%. In the case of `CCN(CC)P(=O)(Nc1ccc(C)cc1Br)c1ccc(N(C)C)cc1NC(=O)c1ccco1` (stereo not given), the inhibition is reported as 53% (active). For `CCN(CC)c1ccc(/C=N/N2CCN(Cc3ccccc3)CC2)c(O)c1`, the inhibition was 53% (active). For `Cc1ccc(N2C(=O)/C(=C\c3ccco3)SC2=S)cc1`, the inhibition was 39.7%. With `COc1cc(CNCCO)cc(Br)c1OCc1ccccc1` the inhibition was 1.8%. Molecule `Oc1ccc(-c2cn3c(n2)SCC3)cc1` has an inhibition of -10.9%. For `CN(C)C=C1C(=O)c2ccccc2C1=O`, the inhibition was 0.8%. In the case of `COc1ccc(C2Nc3ccccc3C(=O)N2NS(=O)(=O)c2ccc(C)cc2)cc1` (stereo not given), the inhibition is reported as 5.5%. `N#CCCCN1C(=O)C(O)(CC(=O)c2ccc3c(c2)OCCO3)c2ccccc21` (stereo not given) was tested, and the inhibition was 11.1%. In the case of `NC(=O)C1=C[C@@H](c2ccccc2)C[C@@H](OCc2ccc(CO)cc2)O1`, the inhibition is reported as 66% (active). `C/C=C/CSc1nc2c(c(=O)[nH]c(=O)n2C)n1Cc1ccc(C)cc1` showed an inhibition of 14%. Molecule `O=C(O)Cn1c2ccccc2c2ccccc21` has an inhibition of -2.4%. In the case of `CC(C)(C)C1=CC(=O)C(N2CCOCC2)=CC1=O`, the inhibition is reported as 65.3% (active). Work on `COc1ccc(CN2CCN(c3ccccn3)CC2)c(OC)c1` yielded an inhibition of -6.3%. Molecule `CCn1nnnc1-c1ccc(OC)c(S(=O)(=O)Nc2ccc(C)c(C)c2)c1` has an inhibition of -3.8%. With `O=C(/C=C/c1c[nH]c2ccccc12)c1cccc2ccccc12` the inhibition was 42%. With `COC(=O)c1cn(C)c2ccc(S(=O)(=O)N3CCOCC3)cc2c1=O` the inhibition was 0.8%. With `COc1cc(CN2CCC(C(=O)N3CCN(c4ccccc4F)CC3)CC2)cc(OC)c1OC` the inhibition was 9.1%. `O=c1[nH]c(SCC2CCCCO2)nc2ccccc12` (stereo not given) showed an inhibition of -2.3%. `Oc1ccc(C=NC2CCCCC2)c(O)c1` was tested, and the inhibition was 29%. In the case of `Nc1nc(SCC(=O)NCCCO)nc2sc3c(c12)CCC3`, the inhibition is reported as 57% (active). `O=C(Nc1ccccc1)C1=C[C@@H](c2ccc(C(F)(F)F)cc2)C[C@@H](OCc2ccc(CO)cc2)O1` showed an inhibition of 18%. `O=C1C(Nc2ccccc2)=C/C(=N/S(=O)(=O)c2cccs2)c2ccccc21` showed an inhibition of 40.7%. Work on `O=[N+]([O-])c1ccc(Oc2cccc3cccnc23)c([N+](=O)[O-])c1` yielded an inhibition of 11.4%. In the case of `CC(=O)c1cc2c(C)c(C(=O)c3ccccc3)oc2cc1O`, the inhibition is reported as 8.2%. In the case of `COC(=O)/C=C1/N/C(=N\c2nc(C)cc(C)n2)N(c2cccc(C)c2)C1=O`, the inhibition is reported as 50.4% (active). For `CC(C)NS(=O)(=O)c1ccc(NC(=S)NC(=O)c2cccc([N+](=O)[O-])c2)cc1`, the inhibition was -2.9%. Molecule `S=C1NCCOCCOCCNC(=S)N2CCOCCOCCN1CCOCCOCC2` has an inhibition of 11.7%. With `N#C/C(=C\c1ccc(N2CCOCC2)o1)c1nc2ccccc2[nH]1` the inhibition was 45.8%. In the case of `O=C(Nc1nc(-c2ccc(Cl)cc2)cs1)NC1CCCCC1`, the inhibition is reported as -7.6%. In the case of `Cc1ccc2oc(=O)c(/C=C(\O)CC(C)C)nc2c1`, the inhibition is reported as 10.4%. With `Cc1ccccc1CSc1nc2c(c(=O)[nH]1)CCC2` the inhibition was 6.8%. Work on `O=C1C2C3C=CC(C3)C2C(=O)N1CNc1ccccc1` (stereo not given) yielded an inhibition of -1%. Molecule `Cc1ccc(OCC(=O)N/N=C\c2c(C)[nH]n(-c3ccccc3)c2=O)c([N+](=O)[O-])c1` has an inhibition of -3.5%. With `COC(=O)CSc1nc(C)cc(N2CCOCC2)n1` the inhibition was -3.4%. Work on `CC1(C)Cc2ccccc2/C(=C/C(=O)N2CCCCCC2)N1` yielded an inhibition of -22.6%. `O=[N+]([O-])c1ccc(N2CCCC2)cc1N1CCCC1` was tested, and the inhibition was 50.2% (active). `O=C(NCCCN1CCCC1=O)C1CCCO1` (stereo not given) gave an inhibition of 5.1%. For `CC1=CC(=O)C(C(C)C)=C/C1=N/OC(=O)c1cccc([N+](=O)[O-])c1`, the inhibition was -0.5%. Molecule `CC(C)(C)P(=O)(CO)c1ccccc1` (stereo not given) has an inhibition of 1.7%. With `Cc1cc(N2CCN(C)CC2)nc2ccc(NC(=S)N3CCCCCC3)cc12` the inhibition was 24.8%. For `CC1CCCCN1C(=O)CSc1nnc(-c2c[nH]c3ccccc23)o1` (stereo not given), the inhibition was -3.8%. `CN(C)c1nc(OCCNC(=O)Nc2ccc(Cl)cc2)nc(N(C)C)n1` gave an inhibition of 1.2%. Work on `O=C1CN(C(=O)c2ccccc2)c2ccccc2N1` yielded an inhibition of 6.5%. `COc1ccc(NC(=O)c2cc(Br)c(Br)s2)cn1` was tested, and the inhibition was 53.2% (active). `COc1ccc(/C=N/NS(=O)(=O)c2ccccc2)cc1OC(=O)c1ccc(C)cc1` gave an inhibition of 6.9%. In the case of `O=C1CCCC/C1=C\Nc1ccc(O)cc1`, the inhibition is reported as 25%. `CCOC(=O)c1c(-c2cccc([N+](=O)[O-])c2)csc1NC(=O)C1CCCCC1` gave an inhibition of 24%. With `CCCN(C(=O)CSc1nc2c(cnn2-c2ccccc2)c(=O)[nH]1)C1CCS(=O)(=O)C1` (stereo not given) the inhibition was -13.4%. In the case of `O=C1C=CC2C(c3ccc4c(c3)OCO4)CC1N2Cc1ccccc1` (stereo not given), the inhibition is reported as 63.6% (active). `COc1cccc(CNc2ccc(S(N)(=O)=O)cc2)c1OC` was tested, and the inhibition was -2.8%. For `O=c1c2ccccc2sn1-c1cc(S(=O)(=O)N2CCOCC2)ccc1N1CCOCC1`, the inhibition was 96.3% (active). With `CC(=O)c1cccc(N(C(=O)CNC(=O)c2ccco2)C(C(=O)NCc2ccco2)c2ccccc2)c1` (stereo not given) the inhibition was -1.4%. With `COc1ccc(OC)c(NC(=O)N[C@@H](Cc2ccccc2)C(=O)O)c1` the inhibition was 8.2%. Molecule `S=C(c1ccc2c(c1)OCO2)N1CCCC1` has an inhibition of 7.1%. `O=C(Nc1nc2ccccc2n1CCN1CCCCC1)c1ccc(Cl)cc1` was tested, and the inhibition was -11.3%. `CCCc1cc(=O)oc2cc(C)cc(O)c12` showed an inhibition of 2.5%. For `CCSC1=NCCN1S(=O)(=O)c1ccccc1`, the inhibition was 7.2%. `O=C(NC(=S)Nc1cccc2ncccc12)c1ccccc1` was tested, and the inhibition was 30.3%. Work on `CCCCCn1c(=O)[nH]c2c(c1=O)CCC2` yielded an inhibition of 4.7%. With `O=C(O)CCN1C(=O)/C(=C/c2ccc(-c3nc4ccccc4s3)o2)SC1=S` the inhibition was 54.7% (active). `COc1ccc(/C=C/C(=O)c2ccoc2)cc1` showed an inhibition of 3.7%. With `O=C(NCc1ccccc1)C1=C[C@H](c2ccc(Br)cc2)C[C@H](OCc2ccc(CO)cc2)O1` the inhibition was 37.7%. Molecule `COc1ccc2c(c1)CCc1c(C(=O)NCc3ccc(F)cc3)noc1-2` has an inhibition of 9.9%. Molecule `COC(=O)c1ccc(N2CCOCC2)c(F)c1` has an inhibition of -3.2%. `CNc1ccc(Br)cc(C(=O)/C=C/c2cccc(Cl)c2Cl)c1=O` gave an inhibition of 24.7%. Work on `CC(=O)c1ccc(N2CCN(CC(=O)N(CC(C)C)c3c(N)n(CC(C)C)c(=O)[nH]c3=O)CC2)cc1` yielded an inhibition of -0.1%. Molecule `CCN1CCN(c2cc(C)c3cc(NC(=S)N4CCOCC4)ccc3n2)CC1` has an inhibition of 13.3%. Work on `Clc1ccc(-c2nnc3n2CCCCS3)cc1` yielded an inhibition of -8.4%. For `CC(=O)N(C)c1ccc(NC(=S)Nc2ccccc2)cc1`, the inhibition was 2.5%. `CC(C)(C)NS(=O)(=O)c1ccc(OCC(=O)NCCC2=CCCCC2)cc1` was tested, and the inhibition was 1.2%. With `CCN(CC)c1ccc(C=Nc2ccc(C)cc2C)c(O)c1` the inhibition was 36.9%. With `O=C1c2cccc3cccc(c23)C(=O)N1Cc1ccco1` the inhibition was -4.4%. `CCOc1cc(N2CCOCC2)c(OCC)cc1NC(=O)COc1ccccc1[N+](=O)[O-]` showed an inhibition of 23.9%. `COCCCn1[nH]c2c3c(ccc2c1=O)C(=O)c1ccccc1C3=O` showed an inhibition of 14.1%. `COC(=O)Nc1sc2c(c1C(N)=O)CCC(C)C2` (stereo not given) was tested, and the inhibition was 59.6% (active). `CCOc1ccccc1OCCNC1CCCC1` showed an inhibition of -5%. For `O=C(Nc1ccc2[nH]c(=O)[nH]c2c1)Nc1ccc(F)cc1F`, the inhibition was 55.8% (active). `COc1ccc(CNC(=O)CN(c2ccccc2)S(=O)(=O)c2ccccc2[N+](=O)[O-])cc1` gave an inhibition of -11.2%. In the case of `COc1ccc(N2C(N)=C(C#N)C(c3ccsc3)C3=C2CCCC3=O)c(OC)c1` (stereo not given), the inhibition is reported as 62% (active). Molecule `Cc1cc2c(nn1)CCC/C2=N\O` has an inhibition of 4%. `CCC(C)c1ccc(NC(=S)NCCn2cc(Br)cn2)cc1` (stereo not given) gave an inhibition of 14.5%. `Cc1nc(NCC2CC2)c2nnn(Cc3ccccc3)c2n1` was tested, and the inhibition was 59.2% (active). `CCOC(=O)COn1c(=O)c(=O)n(O)c2ccccc21` gave an inhibition of 24.9%. `CC(=O)Nc1ccc(S(=O)(=O)Oc2ccc3c(c2)C(C)=CC(C)(C)N3)cc1` gave an inhibition of 29.5%. `CCC(=O)c1ccc(N2CCN(C(=O)c3cccc(F)c3)CC2)c(F)c1` showed an inhibition of 7.7%. `COc1cc(OC)c(-c2nnc3n(CCc4ccccc4)c(=O)c4ccccc4n23)cc1OC` showed an inhibition of 10.4%. `COc1ccccc1-n1c(=O)c(C#N)c(-c2ccc([N+](=O)[O-])cc2)c2cc(C(=O)c3cc(F)ccc3O)cnc21` showed an inhibition of 14.2%.
